Key:
Experiment in all cases: PBM binding z-score (relative to random genomic background probes); higher = stronger binding; sequences stand for … in GC…GCGATTGACAGCGTAGAATGAAGG
[1] = tested on: RARb homodimer (NR concentration 270 nM)
Procedure, shortened: (§1)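 Binding z-scores take random background probes as their reference. They come from custom Agilent 4×180K protein-binding microarrays incubated 1 h with ligand-free nuclear receptor dimers, with antibodies against each partner (one per run) detecting binding. Scanned fluorescence was regression-normalized.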

[2] = tested on: RARg:RXRa (NR concentration 270 nM, RXRa partner concentration 90 nM)
Procedure, shortened: as §1

[3] = tested on: RARg homodimer (NR concentration 270 nM)
Procedure, shortened: as §1

[4] = tested on: RXRa DBDmut IVT, anti-RXR (DBD mutation: RXRa K156A/R161A, NR concentration 90 nM)
Procedure, shortened: as §1

[5] = tested on: RXRa homodimer (NR concentration 180 nM)
Procedure, shortened: as §1

[6] = tested on: THRa:RXRa (NR concentration 90 nM, RXRa partner concentration 90 nM)
Procedure, shortened: as §1

[7] = tested on: THRa homodimer (NR concentration 90 nM)
Procedure, shortened: as §1

[8] = tested on: VDR homodimer (NR concentration 270 nM)
Procedure, shortened: as §1

| Sequence | PBM binding z-score [1] | PBM binding z-score [2] | PBM binding z-score [3] | PBM binding z-score [4] | PBM binding z-score [5] | PBM binding z-score [6] | PBM binding z-score [7] | PBM binding z-score [8] |
| --- | --- | --- | --- | --- | --- | --- | --- | --- |
| CTTTACGGGTCACGAGGTTATAGCACGACGAGCG | 4.15 | 6.33 | 5.71 | 2.53 | 7.44 | 3.92 | 1.66 | 2.28 |
| GGAACGAGGGCAGAGTTGATAGCATCTGTCGACG | 0.448 | 0.934 | 1.12 | 1.49 | 0.588 | 0.324 | -0.629 | 0.314 |
| TATAGAGGGTCAAAGGCCAGAGTACGAATGTCGA | 3.3 | 4.91 | 4.91 | 2.16 | 6.11 | 2.39 | -0.0967 | 1.73 |
| TCTTGTAGATCAGCAGGAGGTTAAGAAAGATCGA | 0.33 | 0.611 | 0.176 | 0.327 | 0.81 | 0.885 | -0.878 | -0.496 |
| CGTCCAAGGTCAAAGGTCAGTGCAGAGATGACGG | 5.5 | 8.65 | 8.11 | 4.2 | 10 | 4.76 | 3.26 | 4.12 |
| ATCTCTAGGTAACCAAGTTCAGTGATTGCCGAAC | 1.45 | 0.546 | 0.823 | 1.02 | 0.505 | 1.44 | 0.949 | 2.76 |
| TCTATTAGTTGATTAGGGAAACCGAAACAGCGGA | 0.0312 | 0.311 | 0.329 | 1.18 | 0.472 | 0.12 | 0.159 | 0.507 |
| CCTACTGGGCCGAAGGTCATTGATTCCAATGCTC | 3.08 | 2.93 | 2.53 | 0.398 | 3.01 | 1.99 | 0.19 | 1.46 |
| ATACCAAGGTGATCGTGAGGTCGTTGACACTAAC | 1.85 | 2.27 | 0.855 | 0.311 | 1.56 | 3.63 | 2.59 | 2.93 |
| CCTAGTTGGTCAGGAGGTCACCCACCGGATATGA | 4.11 | 4.91 | 4.4 | -0.0796 | 4.2 | 3.47 | 2.51 | 2.4 |
| CCTACTGGCCCATCAGGTCATTGATATCAACGTT | 2.36 | 1.72 | 1.54 | 0.0636 | 1.13 | 3.29 | 3.04 | 1.9 |
| CCTAGCAGGCCAAACTGGGTCACTCAAGGCTTGA | 2.17 | 1.16 | 1.51 | 0.301 | 0.807 | 3.68 | 0.159 | -0.107 |
| ATCTCTAGGTAAGACTCAGTTCAGAGAAGAACGC | 0.397 | 0.254 | 0.549 | 0.3 | -0.0317 | 0.761 | 0.645 | 1.12 |
| ATCTCTAGGAAAAAGTTCAGTGAATCCCGAGGAT | 1.74 | 1.01 | 1.4 | 0.393 | 0.399 | 0.0597 | -0.127 | 1.42 |
| TAGCCTAGGTCATGCGCGCCAGTATAGTGTCGGC | 3.06 | 4.02 | 4.19 | 0.635 | 3.16 | 3.17 | 1.27 | 0.448 |
| GTAGACAGGTGAAACGCAGGTAACTCAGGGTGGC | 0.348 | 0.896 | 0.286 | -0.661 | 0.743 | 1.43 | -0.349 | -0.271 |
| CCTTACGGGTTACGAGGTTATAGCACGACGAGCG | 1.24 | 2.31 | 1.43 | -0.0539 | 2.99 | 2.23 | 0.638 | 0.469 |
| AGAATGAGGGTACCAAAGATCAGGGAAACGCTTG | 0.0111 | 0.44 | 0.506 | 0.104 | 0.821 | 0.502 | -0.667 | -0.0915 |
| ATCTCTACGTAACAAGTTCAGTGAAAGAGAGGAC | 1.68 | 0.999 | 1.24 | 0.873 | 0.659 | 1.07 | 0.629 | 2.6 |
| TGTACAGGGTCAAAGGCCAGAGTACGAATGTCGA | 3.31 | 5.52 | 4.74 | 2.86 | 6.85 | 3.43 | 0.326 | 2.65 |
| TCATAAAGGTAATACAGGTGAAAGTCGGCATCTA | 1.09 | 1.3 | 0.722 | 1.78 | 1.67 | 1.7 | 0.207 | 0.435 |
| ATCGAAAAGTCGTGAGGTGAGTATACAGAAAGGC | 0.17 | 0.561 | 0.564 | -0.691 | 0.466 | 1.68 | 1.14 | -0.0663 |
| ATATGTAGGTTAGCTGCGGTCATTCAGACTAGGC | 2.02 | 1.43 | 1.83 | 0.343 | 0.968 | 4.05 | 0.202 | 0.904 |
| ACTTACAGGTCAACGAGGTTATAGCACGCGTATA | 4.19 | 5.93 | 5.75 | 2.76 | 5.89 | 4.02 | 1.8 | 4.27 |
| ATCGAAAGGTCGACTAGGTGAGTATACACCGTTT | 2.66 | 4.11 | 3.91 | 0.992 | 4.12 | 2.86 | 0.0406 | 1.09 |
| CAAACTAGGTCACCAGAAGGTCAAAGTCCGCATG | 5.5 | 8.08 | 7.22 | 2.32 | 6.38 | 4.35 | 2.59 | 3.71 |
| AGAACTAGGGCACGCTGAGTTGATAGCAGAGTAG | 0.535 | 0.967 | 1.49 | -0.125 | 0.504 | 0.309 | -0.568 | 0.21 |
| CTACCACGGTGAACAAGGTCGTTGATTACTATTC | 1.3 | 0.591 | 0.651 | 1.04 | 0.823 | 1.93 | 1.4 | 2.12 |
